Screening results deposited in PubChem BioAssay by National Center for Advancing Translational Sciences (NCATS).
Pf growth 96h: P. falciparum growth inhibition at 96 hour, primary screen for plastid delayed-death inhibitors | Potency, µM (series often up to 28.7 µM), inactives show top-dose activity change, negative = inhibition, actives largely listed as inhibitors | P. falciparum luciferase reporter growth, 96 h | hit rate 6.9% among 320,000; note: potency is the fitted concentration of half-maximal effect
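P. falciparum expressing integrated firefly luciferase grown in erythrocytes (2% hematocrit, 0.05% parasitemia final) with compounds for 96 hours at 37 C, 5% CO2. Growth inhibition read as loss of luminescence after adding luciferase detection reagent.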
Pf growth 48h: inhibits P. falciparum growth in the first generation, 48 h; P. falciparum luciferase growth in erythrocytes, 48 h; Potency, µM (top dose mostly 28.7 µM), for the others: top-dose activity change, negative = inhibition, hits mostly inhibitors; hit rate 5.9% among 310,000; AID 504832; note: potency is the fitted concentration of half-maximal effect
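A one-generation exposure of luciferase-tagged malaria parasites in RPMI 1640/Albumax erythrocyte culture, 37 C and 5% CO2. Inhibition is inferred from decreased luminescence after adding detection reagent.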
HCV inh: HCV inhibition. Huh7.5.1 HCVcc-Cre infection, luciferase reporter, 44 h. AID 651820. Potency, µM (titrated, usually from 41.8 µM), without a hit: top-dose activity change, negative = inhibition, usual class: inhibitors. hit rate 3.4% among 340,000; note: potency is the fitted concentration of half-maximal effect
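After 44 h co-culture of compound, cells and HCVcc-Cre (~0.5 moi), substrate is added for 15 min at room temperature and luciferase measured over 15 sec. Cells were seeded at 1,000/well and pre-cultured 4 h.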
Marburg entry inh: inhibitors of Marburg virus binding or cell entry. AID 540276. Marburg virus pseudotyped entry inhibition, cell reporter. Potency, µM (titrated, usually from 37.8 µM), for inactives: top-dose activity change, negative = inhibition, hits mostly inhibitors. hit rate 1.8% among 300,000; calls by dose curve; tested in HEK293 cells; note: potency is the fitted concentration of half-maximal effect
LASV entry inh: Lassa virus entry inhibition; Lassa virus pseudotype entry inhibition, cell reporter; Potency, µM (doses to about 37.9 µM), without a hit: at the top dose activity change, negative = inhibition, actives largely listed as inhibitors; hit rate 1.2% among 300,000; AID 540256; calls by dose curve; tested in HEK293 cells; note: potency is the fitted concentration of half-maximal effect; nearly all actives have a fitted effect of over 50% in size
HCMV inh: human cytomegalovirus inhibition; AID 1259415; HFF cells, HCMV-luciferase reporter, 72 h; stronger effect = lower value; activity change, negative = inhibition, % at 57.5 µM; hit rate 4.5% among 410,000; in the data active = activity change below about -60%; inconclusive = no clear call, values can overlap the other calls; inactive = above about -39%
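Two compound doses tested in HFFs infected with HCMV-luciferase, MOI 1 PFU/cell, 72 h at 37C. Lysate luminescence read with OneGlo; data normalized against buffer-only and 10uM Salinomycin inhibitor controls.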
Numbers without * were called inactive; ? = inconclusive; . = no result shown; [ ] = remark or other dose. Compounds with a hit are over-represented: about 14% of the library has one in this group of screens. Unless noted, calls come from the whole dose curve; as a rule, active = well fitted inhibition curve with a large enough effect; inconclusive = small, poorly fitted or top-dose-only effect, or another doubt; inactive = no such curve, though single readings can be large or run the other way. % is set by controls: 0 for no effect and ±100 for the full control effect.

SMILES	Pf growth 96h	Pf growth 48h	HCV inh	Marburg entry inh	LASV entry inh	HCMV inh
Cc1ccc(C(=O)/C=C/c2cc(C#N)n(C)c2C)cc1	-5.0%	-21.9%	-6.3%	-5.2%[46.1 µM]	0.6%	-85.0*
CCSc1ccc([C@@H]2[C@@H]3C(=O)N(CC)C(=O)[C@@H]3[C@]3(C(=O)OC)CCCCN23)cc1	-100.0%	-90.7%	0.708µM*	.	.	-26.5
CC1(c2ccccc2)CC(C)(C)N(C(=O)c2ccccc2Cl)c2ccccc21 (stereo not drawn)	.	.	.	20.2%[46.1 µM]	-0.8%[46.1 µM]	27.6
N=c1ccn(Cc2ccc(Cl)cc2Cl)cc1	1.47µM*	.	2.82µM*	-12.3%	?	-97.1*
Cc1cc(Oc2cccc3c2S(=O)(=O)N([C@H](C)c2ccccc2)C[C@@H](COCc2ccccc2)O3)cc(C)c1C	.	.	.	.	.	-93.2*
COCC1CCN(C(=O)c2oc3c(F)cccc3c2C)C1 (stereo not drawn)	?	?	-5.5%	.	.	11.5
CCOc1ccc(S(=O)(=O)N(CC(=O)Nc2ccc(OC)c(Cl)c2)c2ccccc2)cc1	.	.	.	3.1%[46.1 µM]	-8.6%[46.1 µM]	-60.2*
O=C(c1ccc(-c2ccccc2)c(F)c1)C1CCCN(CCO)C1 (stereo not drawn)	12.0%	?	11.2µM*	?	-19.6%	-31.4
Cc1ccc(Nc2c(-c3ccccn3)nc3cc(C)ccn23)cc1	9.28µM*	?	2.82µM*	?	?	0.0
CCN(Cc1nc2ccccc2c(=O)[nH]1)C(=O)COc1ccccc1Cc1ccccc1	8.28µM*	?	?	?	?	20.0
COC(=O)C1=CN(C2CC2)C=C(C(=O)OC)C1c1ccc(C(=O)OC)cc1	224.7%	?	-12.3%	-4.4%	-25.4%	-6.4
COc1ccc(CNC(=O)CCc2c(C)nc3c4cccnc4nn3c2C)cc1	.	.	.	0.0%[46.1 µM]	0.1%[46.1 µM]	-29.9
COc1ccc(C)cc1NC(=O)c1ccc(CN2CCc3ccccc3C2)cc1	0.7%	-15.2%	-20.9%	?	16.7%[46.1 µM]	-34.2
Cc1ccc(NC(=O)C(C)Sc2nc(=O)cc(N)n2-c2cccc(C)c2)cc1 (stereo not drawn)	.	.	.	-15.8%[46.1 µM]	-26.6%[46.1 µM]	-15.5
COc1cc(NC(=O)Cn2nnc(-c3ccc(C(F)(F)F)cc3)n2)c(C(=O)O)cc1OC	.	.	.	.	6.1%[46.1 µM]	34.5
COc1ccc(CC(=O)N2CCN=C2SCc2cccc([N+](=O)[O-])c2)cc1	?	10.4µM*	-26.5%	?	?	-22.3
Cn1cnc(S(=O)(=O)N2CCCCC2c2cc(C(=O)Nc3cccc(C#N)c3)no2)c1 (stereo not drawn)	.	.	.	.	.	-18.1
COc1ccc(/C=N/Nc2nc(N3CCCC3)nc(N3CCCC3)n2)cc1	13.6%	-5.3%	?	4.8%	2.6%	-16.4
Cc1cc(C(=O)C(C)OC(=O)c2ccc(NC(=O)CC#N)cc2)c(C)n1-c1ccc(OC(F)F)cc1 (stereo not drawn)	?	5.86µM*	?	?	14.1µM*	?
O=C(Nc1ccccc1Br)C(Cc1ccccc1)NS(=O)(=O)c1cccc2nsnc12 (stereo not drawn)	.	.	.	?	?	-27.1
CC(C)(C)C1CCc2nc(NC(=O)Cc3ccccc3)sc2C1 (stereo not drawn)	.	.	.	?	10.6%[46.1 µM]	55.7
Cc1ccc(-c2nnn(CC(=O)N(Cc3ccco3)C(C(=O)NC(C)(C)C)c3ccc(C)o3)n2)o1 (stereo not drawn)	-0.8%	?	11.2µM*	?	?	-24.0
Cc1ccccc1OCCCCn1c(CO)nc2ccccc21	?	?	11.2µM*	?	?	-93.9*
CCOC(=O)C1CCCN(S(=O)(=O)c2ccc(N3CCCCS3(=O)=O)cc2)C1 (stereo not drawn)	.	.	.	.	-28.3%[46.1 µM]	5.2
O=C(Nc1nc(-c2ccccn2)cs1)c1ccc(Br)s1	.	?	2.24µM*	?	?	-98.6*
SMILES	Pf growth 96h	Pf growth 48h	HCV inh	Marburg entry inh	LASV entry inh	HCMV inh
CCC1CCCCN1CCCNC(=O)c1ccc2c(c1)N(Cc1c(F)cccc1Cl)C(=O)CS2 (stereo not drawn)	?	13.1µM*	13.9%	.	.	?
CCn1cc(CNC(=O)c2ccc3nc(Cc4ccc(OC)cc4)oc3c2)cn1	?	-9.4%	10µM*	-20.9%[46.1 µM]	-25.3%[46.1 µM]	-65.3*
COC(=O)c1c(-c2cccs2)csc1NC(=O)c1cccnc1	-7.5%	5.8%	11.2µM*	21.8%	8.3%	-0.3
CCOCCCNC(=O)c1cc(Sc2ccc(C)cc2)nc2ccccc12	-23.4%	2.5%	?	?	?	-60.4*
COc1ccccc1CCNC(=O)Cc1ccc(NC(=O)N2CCSc3ncccc32)cc1	.	.	.	.	17.6%[46.1 µM]	0.0
Cc1ccccc1-n1c(SCC(=O)Nc2ccc(Cl)cc2Cl)nc(O)cc1=O	.	.	.	-24.6%[46.1 µM]	-2.1%[46.1 µM]	-33.5
Cc1c(NC(=O)C2CCCN2S(=O)(=O)c2ccc(Cl)cc2)c(=O)n(-c2ccccc2)n1C (stereo not drawn)	?	.	0.3%	-0.4%	?	-9.0
COc1ccc(C(=O)c2oc3ccccc3c2N)cc1	.	74.9%	4.2%	-1.7%	0.8%	-67.0*
CC1Sc2ccc(S(=O)(=O)NCCc3ccc(S(N)(=O)=O)cc3)cc2NC1=O (stereo not drawn)	?	14.7%	3.2%	-0.2%[46.1 µM]	7.1%[46.1 µM]	?
CCN(CC)CCC(=O)N1c2ccccc2CCc2ccc(NC(=O)OC(C)C)cc21	?	?	?	.	.	17.3
COc1cc(/C=N/NC(=O)c2sc(N)c(C#N)c2C)cc(Br)c1O	?	?	?	?	?	-67.0*
CCc1cc2c(-c3ccccc3)cc(=O)oc2cc1OC(C)C(=O)NCC1CCC(C(=O)O)CC1 (stereo not drawn)	9.28µM*	?	-20.2%	.	.	-18.8
COc1cc(F)ccc1Oc1cccc2c1S(=O)(=O)N([C@H](C)c1ccccc1)C[C@@H](COCc1ccccc1)O2	.	.	.	.	.	-22.7
CCOc1ncccc1C(=O)N(C)CC(=O)Nc1ccc(C)cc1	24.8%	9.5%	-11.2%	10.5%	-2.8%	4.7
COc1ccc(-c2nc(CSCC(=O)N3CCN(c4cccc(C)c4)C(C)C3)c(C)o2)cc1OC (stereo not drawn)	?	?	10µM*	?	?	-18.4
N#C/C(=C\c1c(N2CCCCC2)nc2ccccn2c1=O)S(=O)(=O)c1ccccc1	5.22µM*	-4.8%	-5.0%	-2.1%	3.0%	-20.8
COc1cc(/C=C/C(=O)OCC(=O)c2c(N)n(C)c(=O)n(C)c2=O)ccc1O	-15.0%	-9.6%	-17.5%	-10.1%[46.1 µM]	-4.5%[46.1 µM]	-12.0
CCn1cc(C(=O)NCc2ccccc2)c(=O)c2cc(F)c(N3CCN(C(=O)c4ccco4)CC3)cc21	1.65µM*	.	11.2µM*	?	?	-82.3*
CC(C)(C)c1cc(CN2CCN(CCO)CC2)cc(C(C)(C)C)c1O	?	3.8%	24.5%	-0.3%	-5.8%	-25.1
Cc1c(NC(=O)c2cc(=O)c3cc(Cl)ccc3o2)c(=O)n(-c2ccccc2)n1C	.	.	.	-6.7%[46.1 µM]	-5.6%[46.1 µM]	-21.0
C[C@H](c1ccccc1)N1C[C@@H](COCc2ccccc2)Oc2cccc(N3CCCCC3)c2S1(=O)=O	.	.	.	.	.	-92.7*
